Results published in publication PMC5540273 (PLoS ONE, 2017).

Key:
Conditions in all cases: concentration: 1 μM, replicates: in singlicate; n = 1
[1] = tested on: DYRK1B
[2] = tested on: DYRK2
[3] = tested on: EGFR
[4] = tested on: EIF2AK1
[5] = tested on: EPHA1
[6] = tested on: EPHA2
[7] = tested on: EPHA3
[8] = tested on: EPHA4
[9] = tested on: EPHA5
[10] = tested on: EPHA6
[11] = tested on: EPHA7
[12] = tested on: EPHA8
[13] = tested on: EPHB1
[14] = tested on: EPHB2
[15] = tested on: EPHB3
[16] = tested on: EPHB4
[17] = tested on: EPHB6
[18] = tested on: ERBB2
[19] = tested on: ERBB3
[20] = tested on: ERBB4
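Further: KINOMEscan kinase panel screen.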

Cl.c1ccc(-c2ccc3c(Nc4ccc5[nH]ncc5c4)ccnc3c2)nc1 [GW440137]
%Inh [1]: 31%
%Inh [2]: 26%
%Inh [3]: 66%
%Inh [4]: 0%
%Inh [5]: 32%
%Inh [6]: 0%
%Inh [7]: 7%
%Inh [8]: 2%
%Inh [9]: 0%
%Inh [10]: 28%
%Inh [11]: 0%
%Inh [12]: 16%
%Inh [13]: 13%
%Inh [14]: 0%
%Inh [15]: 0%
%Inh [16]: 6%
%Inh [17]: 46%
%Inh [18]: 34%
%Inh [19]: 35%
%Inh [20]: 31%

CN(c1ccc(NC(=O)Nc2cc(C(F)(F)F)ccc2F)cc1)c1ccnc(Nc2ccc(S(N)(=O)=O)cc2)n1 [GW809893]
%Inh [1]: 10%
%Inh [2]: 14%
%Inh [3]: 4%
%Inh [4]: 10%
%Inh [5]: 97.4%
%Inh [6]: 96.1%
%Inh [7]: 78%
%Inh [8]: 96.9%
%Inh [9]: 97.5%
%Inh [10]: 98.5%
%Inh [11]: 97.9%
%Inh [12]: 99.9%
%Inh [13]: 97.5%
%Inh [14]: 95.7%
%Inh [15]: 50%
%Inh [16]: 95%
%Inh [17]: 98.8%
%Inh [18]: 0%
%Inh [19]: 35%
%Inh [20]: 0%

Cl.Cl.NCC(NC(=O)c1cc(-c2ccccc2)c(-c2ccnc3[nH]ccc23)s1)c1ccccc1 (centres unmarked) [GSK1321561]
%Inh [1]: 100%
%Inh [2]: 25%
%Inh [3]: 84%
%Inh [4]: 0%
%Inh [5]: 26%
%Inh [6]: 21%
%Inh [7]: 38%
%Inh [8]: 2%
%Inh [9]: 6%
%Inh [10]: 34%
%Inh [11]: 11%
%Inh [12]: 50%
%Inh [13]: 16%
%Inh [14]: 0%
%Inh [15]: 7%
%Inh [16]: 19%
%Inh [17]: 2%
%Inh [18]: 58%
%Inh [19]: 0%
%Inh [20]: 49%

O=c1[nH]cc(-c2ccc(N3CCOCC3)cc2)c2sc(-c3cn[nH]c3)cc12 [GSK2276055]
%Inh [1]: 100%
%Inh [2]: 89%
%Inh [3]: 18%
%Inh [4]: 0%
%Inh [5]: 0%
%Inh [6]: 0%
%Inh [7]: 30%
%Inh [8]: 0%
%Inh [9]: 0%
%Inh [10]: 0%
%Inh [11]: 9%
%Inh [12]: 12%
%Inh [13]: 6%
%Inh [14]: 0%
%Inh [15]: 0%
%Inh [16]: 2%
%Inh [17]: 31%
%Inh [18]: 3%
%Inh [19]: 0%
%Inh [20]: 24%

Cc1ccc(C(=O)Nc2ccc(Nc3ccnc4cc(-c5nccs5)ccc34)cc2O)cc1.Cl [GW494702]
%Inh [1]: 0%
%Inh [2]: 0%
%Inh [3]: 45%
%Inh [4]: 6%
%Inh [5]: 8%
%Inh [6]: 15%
%Inh [7]: 0%
%Inh [8]: 9%
%Inh [9]: 0%
%Inh [10]: 15%
%Inh [11]: 0%
%Inh [12]: 0%
%Inh [13]: 11%
%Inh [14]: 21%
%Inh [15]: 20%
%Inh [16]: 12%
%Inh [17]: 50%
%Inh [18]: 42%
%Inh [19]: 21%
%Inh [20]: 10%

CSc1cccc2c(-c3ccncn3)c(-c3ccc(F)cc3)nn12 [GW514786]
%Inh [1]: 0%
%Inh [2]: 12%
%Inh [3]: 70%
%Inh [4]: 0%
%Inh [5]: 18%
%Inh [6]: 7%
%Inh [7]: 0%
%Inh [8]: 0%
%Inh [9]: 0%
%Inh [10]: 0%
%Inh [11]: 9%
%Inh [12]: 26%
%Inh [13]: 15%
%Inh [14]: 0%
%Inh [15]: 4%
%Inh [16]: 2%
%Inh [17]: 20%
%Inh [18]: 34%
%Inh [19]: 13%
%Inh [20]: 0%

COC(=O)Nc1nc2ccc(Oc3ccc(NC(=O)Nc4cc(C(F)(F)F)ccc4F)cc3)cc2n1C.Cl [GW692089]
%Inh [1]: 26%
%Inh [2]: 0%
%Inh [3]: 0%
%Inh [4]: 0%
%Inh [5]: 36%
%Inh [6]: 75%
%Inh [7]: 26%
%Inh [8]: 65%
%Inh [9]: 0%
%Inh [10]: 84%
%Inh [11]: 72%
%Inh [12]: 91.5%
%Inh [13]: 35%
%Inh [14]: 43%
%Inh [15]: 17%
%Inh [16]: 48%
%Inh [17]: 67%
%Inh [18]: 28%
%Inh [19]: 29%
%Inh [20]: 4%

COc1cccc(C(=O)Nc2cccc(Oc3ccc4nc(NC(=O)C5CC5)cn4n3)c2)c1
%Inh [1]: 19%
%Inh [2]: 9%
%Inh [3]: 78%
%Inh [4]: 0%
%Inh [5]: 42%
%Inh [6]: 98.7%
%Inh [7]: 62%
%Inh [8]: 79%
%Inh [9]: 57%
%Inh [10]: 68%
%Inh [11]: 5%
%Inh [12]: 98.4%
%Inh [13]: 87%
%Inh [14]: 94.5%
%Inh [15]: 0%
%Inh [16]: 85%
%Inh [17]: 98.5%
%Inh [18]: 4%
%Inh [19]: 10%
%Inh [20]: 6%

Cc1ccc(C)c(NC(=O)NC2CCN(c3ccnc(Nc4ccc(F)cc4)n3)C2)c1 (centres unmarked) [GSK1379720]
%Inh [1]: 0%
%Inh [2]: 8%
%Inh [3]: 0%
%Inh [4]: 0%
%Inh [5]: 18%
%Inh [6]: 0%
%Inh [7]: 0%
%Inh [8]: 0%
%Inh [9]: 0%
%Inh [10]: 0%
%Inh [11]: 0%
%Inh [12]: 0%
%Inh [13]: 0%
%Inh [14]: 16%
%Inh [15]: 8%
%Inh [16]: 6%
%Inh [17]: 24%
%Inh [18]: 43%
%Inh [19]: 11%
%Inh [20]: 47%

CCn1c(-c2nonc2N)nc2c(C#CC(C)(C)O)nc(OC[C@H](N)c3ccccc3)cc21 [GSK943949]
%Inh [1]: 0%
%Inh [2]: 9%
%Inh [3]: 12%
%Inh [4]: 0%
%Inh [5]: 2%
%Inh [6]: 5%
%Inh [7]: 0%
%Inh [8]: 0%
%Inh [9]: 0%
%Inh [10]: 0%
%Inh [11]: 0%
%Inh [12]: 0%
%Inh [13]: 8%
%Inh [14]: 0%
%Inh [15]: 0%
%Inh [16]: 0%
%Inh [17]: 28%
%Inh [18]: 12%
%Inh [19]: 0%
%Inh [20]: 0%
